Values joined by “and” are separate entries in the source; they are usually repeats but may differ in a detail not shown here. Identical values can stand only once. Records with an inconclusive call do not appear. Active and inactive are the calls of the source. Unless noted, calls follow the shape of the dose curve; as a rule, active = well fitted curve in the direction sought with a large enough effect; inconclusive = small, poorly fitted or top-dose-only effect, or another doubt; inactive = no such curve, though single readings can be large; an effect the other way counts as inactive or inconclusive. Where a SMILES comes first, the peptide text is derived from it. Bridges are numbered along the chain shown (N, C = ends). [ ]: non-standard residue; d: D form. The star is where a group is joined. Dab(CH2SO3H) = N[C@@H](CCNCS(=O)(=O)O)C(=O)O; X3 = CC[C@@H](C)CCCCC(=O)*; Dab = NCC[C@H](N)C(=O)O

Experiment [1] in a line: qHTS profiling for inhibitors of Plasmodium falciparum (3D7) proliferation (AID 743322).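 Also: infected erythrocytes exposed to compound for 72 h before lysis; 100% = DMSO vehicle wells and 0% = 0.29 µM artemisinin.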 The settings on record: P. falciparum 3D7 proliferation; at 28.7 µM (top of the series) unless noted. Put shortly: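 Parasite DNA was quantified by SYBR Green I fluorescence (ex 485, em 535 nm) after overnight lysis in saponin/Triton buffer at room temperature. Cultures at 0.3% parasitemia and 2.5% hematocrit were first exposed to compound for 72 h at 37 C; signals were normalised to artemisinin (0.29 uM) and vehicle wells.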
(Quantitative high-throughput screening tests each substance at several concentrations.)

A short description of experiment [2]: qHTS profiling for inhibitors of Plasmodium falciparum (DD2) proliferation (AID 743323; call rule not given here). The settings on record: lower = more inhibition; at 28.7 µM (top of the series) unless noted. Put shortly:
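P. falciparum Dd2-infected erythrocytes (0.3% parasitemia, 2.5% hematocrit) exposed 72 h at 37 C, 5% CO2. Lysis with SYBR Green, overnight at room temperature, fluorescence 485/535 nm; normalized to 0.29 uM artemisinin and DMSO.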

Experiment [3] can be described thus: qHTS profiling for inhibitors of Plasmodium falciparum (HB3) proliferation (AID 743324).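 Also: 100% = DMSO vehicle wells and 0% = artemisinin-treated control wells.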 The settings on record: Plasmodium falciparum HB3 blood-stage proliferation; at 28.7 µM (top of the series) unless noted. Put shortly: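 SYBR Green fluorescence (485 ex/535 em) of lysed cultures, incubated overnight at room temperature in the dark, quantifies parasite DNA. Infected erythrocytes at 0.3% parasitemia and 2.5% hematocrit were exposed 72 h; values normalized to DMSO and 0.29 uM artemisinin controls.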

Experiment [4] can be described thus: qHTS assay to identify small molecule inhibitors of chordoma cells - UCH-1 (AID 1259355). Also: % is scaled to controls: 0 for no effect and ±100 for the full control effect; nearly all actives have a fitted effect of over 55% in size. In a few lines:
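800 cells/well, overnight attach; compounds pinned at 15 concs, then auranofin/camptothecin/doxorubicin/rubitecan/topotecan combo added; 48hr 37 C, 5% CO2; CellTiter-Glo, 30min RT, luminescence.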

A short description of experiment [5]: qHTS assay to identify small molecule inhibitors of chordoma cells - UCH-2 (AID 1259356). Also: potency is read from the fitted curve at half-maximal effect.
Experiment [6] can be described thus: qHTS Assay for Identifying Gametocytocidal Compounds (AID 743244). Also: potency is read from the fitted curve at half-maximal effect.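 As to max response: % is scaled to controls: 0 for no effect and ±100 for the full control effect; actives lower the fluorescent signal which means gametocytes are killed.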 The settings on record: P. falciparum 3D7 stage III-V gametocytes, alamarBlue, 72 h; max response: stronger effect = lower value. Put shortly:
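In this qHTS viability screen, late-stage 3D7 gametocytes are incubated with compound for 72 h, then with alamarBlue for 24 h; reduced resorufin fluorescence marks killing.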

A short description of experiment [7]: qHTS assay for cell viability of HEK293 cells (AID 743288). Also: % is scaled to controls: 0 for no effect and ±100 for the full control effect; nearly all actives have a fitted effect of over 50% in size. The settings on record: ATP luminescence (CellTiter-Glo), 18 h, stronger effect = lower value. In a few lines: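 Steps: plate 2,000 parental HEK293 cells per well; incubate ≥5 h, 37 C; add compounds in DMSO; incubate 18 h, 37 C; add CellTiter-Glo; wait 30 min at room temperature; read luminescence.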
Experiment [8] is described as follows: qHTS assay for cell viability of the p53RE-bla HCT-116 cell line (AID 743292). Also: % is scaled to controls: 0 for no effect and ±100 for the full control effect; nearly all actives have a fitted effect of over 55% in size. Put shortly:
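Luminescent ATP quantitation (CellTiter-Glo) served as the viability read-out; reagent was added after 16 h compound exposure at 37 C and read after 30 min at room temperature. Cells: p53RE-bla HCT-116, 4,000 per well.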

As for `CN1CCC(CN2c3ccccc3Sc3ccccc32)C1` (stereo unspecified), the remaining parasite growth % (stronger effect = lower value) in experiment [1] was determined as 32.6%. For the same compound, in experiment [2], the activity, percent of control came to 26.9%. This compound also had a remaining proliferation (% of control), lower = more inhibition in experiment [3] of 21.8%. The Potency entry in experiment [4] is “inactive”.
Consider `CC(=O)OCC(=O)[C@@]12OC3(CCCC3)O[C@@H]1C[C@H]1[C@@H]3CCC4=CC(=O)C=C[C@]4(C)[C@@]3(F)[C@@H](O)C[C@@]12C`, for which, in experiment [5], the Potency result was “inactive”.
Same read-out and setting: for `CCc1ccc2c(c1)N(CC(C)CN(C)C)c1ccccc1S2` (stereo unspecified) the value was “inactive”.
`O=C(O)C1CCCN1` (stereo unspecified): the max response in experiment [6] was 5.42% (inactive). The Potency result in experiment [5] is “inactive”.
On to `O=C1C(=O)c2ncccc2-c2cccnc21`, for which the Potency in experiment [6] is 0.148 µM (active). In addition, the Potency entry in experiment [5] is “inactive”.
Consider `CCCCCCCCCCCC[n+]1ccc2ccccc2c1`, for which the Potency is 1.78 µM (active) in experiment [6] and 25.9 µM (active) in experiment [5].
Take `CCCCCCCC(=O)O`: the max response in experiment [6] was 10% (inactive); in experiment [7] it was -4.48% (inactive) and -6.78% (inactive). Besides, the outcome in experiment [8] was inactive. Moreover, the Potency result in experiment [5] is “inactive”.
Turning to `CC1=CCC(C(C)(C)O)CC1` (stereo unspecified), the max response in experiment [6] is -0.0478% (inactive); in experiment [7], -13.3% (inactive). For the same compound, in experiment [8], the result was inactive. In addition, in experiment [5], the Potency result was “inactive”.
With `CC(=O)Oc1c(C)cc(OCC(O)CNC(C)C)c(C)c1C` (stereo unspecified), the Potency in experiment [6] is 15.8 µM (active). Moreover, the Potency result in experiment [5] is “inactive”.
On to `CC[C@@H](C)CCCCC(=O)N[C@@H](CCNCS(=O)(=O)O)C(=O)N[C@H](C(=O)N[C@@H](CCNCS(=O)(=O)O)C(=O)N[C@H]1CCNC(=O)[C@H]([C@@H](C)O)NC(=O)[C@H](CCNCS(=O)(=O)O)NC(=O)[C@H](CCNCS(=O)(=O)O)NC(=O)[C@H](CC(C)C)NC(=O)[C@@H](CC(C)C)NC(=O)[C@H](CCNCS(=O)(=O)O)NC1=O)[C@@H](C)O` (X3-[Dab(CH2SO3H)]T[Dab(CH2SO3H)][Dab][Dab(CH2SO3H)][dL]L[Dab(CH2SO3H)][Dab(CH2SO3H)]T; lactam 4-C), for which, in experiment [6], the max response was 5.78% (inactive). Also, the Potency entry in experiment [5] was “inactive”.
On to `CC1(C)O[C@@H]2C[C@H]3[C@@H]4CCC5=CC(=O)C=C[C@]5(C)[C@H]4[C@@H](O)C[C@]3(C)[C@]2(C(=O)CO)O1`, for which the max response in experiment [6] is -15.3% (inactive). Further, the Potency result in experiment [5] was “inactive”.

For the origin of these results see PubChem BioAssay (NCATS).
